From PubChem BioAssay AID1159580 (chemical genetic matrix, 2015)
Out of some 5,500 compounds screened, about 2,000 (36%) were called active. About 18% were inconclusive and are not listed. Cut-off read from the data, not from the text of the source: active = normalized growth mostly below about 0.91 (no sharp cut-off); inconclusive = no clear call, values can overlap the other calls; inactive = mostly above about 0.92. The list shows a part of the results.

Experiment: chemical genetic growth profiling, strain panel (AID 1159580);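 note: tested at 20 µM; growth read once vehicle control cultures reached saturation at 30 °C; 1 = growth at the plate median or of vehicle wells; lower values mean less growth of the strain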
Settings: S. cerevisiae deletion strains, growth OD
[1] = locus YAL040C, strain CLN3, active compounds read low
[2] = locus YCL061C, strain MRC1 (second series), active compounds read low
[3] = locus YDR150W, strain NUM1, active compounds read low
[4] = locus YDR363W, strain ESC2, active compounds read low
[5] = locus YER002W, strain NOP16, active compounds read low
[6] = locus YJR075W, strain HOC1, active compounds read low
[7] = locus YNL175C, strain NOP13, active compounds read low
[8] = locus YNL197C, strain WHI3, active compounds read low
[9] = locus YNL224C, strain SQS1, active compounds read low
[10] = locus YOR083W, strain WHI5 (second series), active compounds read low
[11] = locus YPL241C, strain CIN2, active compounds read low

Measured: normalized growth

CC1c2cccc(O)c2C(O)=C2C(=O)C3(O)C(O)=C(C(N)=O)C(=O)C(N(C)C)C3C(O)C21 (stereo not drawn)
inactive: [1] 0.944 | [2] 0.966 | [3] 0.983 | [4] 0.936 | [5] 0.989 | [6] 0.971 | locus YMR263W, strain SAP30, active compounds read low 0.986 | locus YNL153C, strain GIM3, active compounds read low 0.891 | [7] 0.993 | [8] 1.02 | [9] 0.989 | [10] 0.977 | [11] 0.974
active: locus YGR229C, strain SMI1, active compounds read low 0.835

CN(C)C1C(=O)C(C(N)=O)=C(O)C2(O)C(=O)C3=C(O)c4c(O)ccc(Cl)c4C(O)C3CC12 (stereo not drawn)
inactive: [1] 1 | [2] 1 | [3] 0.997 | [4] 1 | [5] 1 | locus YGR078C, strain PAC10, active compounds read low 0.989 | [6] 0.999 | locus YMR307W, strain GAS1, active compounds read low 0.978 | [7] 1.02 | [8] 0.979 | [9] 0.996 | locus YNL322C, strain KRE1, active compounds read low 0.995 | [10] 0.995 | [11] 1.01
